# PLK1 PBD inh: PLK1 (human) polo-box domain binding inhibition. P53350. Plk1 PBD binding of FITC phosphopeptide, fluorescence polarization. Potency, µM, inactives show max response, negative = inhibition, hits mostly inhibitors. hit rate 2.8% among 360,000; also: series mostly up to about 57 µM; nearly all actives have a fitted effect of over 65% in size
# VDR inhibitor: vitamin D3 receptor (human) inhibition | VDR-SRC2-3 peptide fluorescence polarization, 2 h | P11473 | Potency, µM, without a hit: max response, negative = inhibition, usual class: inhibitors | hit rate 0.93% among 400,000
# Target sequence (P11473 whole entry, looked up): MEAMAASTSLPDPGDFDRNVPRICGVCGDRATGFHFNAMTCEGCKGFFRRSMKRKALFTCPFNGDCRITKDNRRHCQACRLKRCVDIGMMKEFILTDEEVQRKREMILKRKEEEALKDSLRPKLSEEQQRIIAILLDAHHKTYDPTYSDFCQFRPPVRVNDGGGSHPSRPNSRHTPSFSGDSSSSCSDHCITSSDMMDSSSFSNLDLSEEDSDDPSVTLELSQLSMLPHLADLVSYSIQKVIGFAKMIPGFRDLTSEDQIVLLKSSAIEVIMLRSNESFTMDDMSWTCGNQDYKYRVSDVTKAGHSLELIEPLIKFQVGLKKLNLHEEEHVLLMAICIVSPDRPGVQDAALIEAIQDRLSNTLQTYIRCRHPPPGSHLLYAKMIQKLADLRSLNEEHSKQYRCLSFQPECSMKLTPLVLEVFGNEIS
#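 Signal is fluorescence polarization, reporting how far test compounds block the interaction of VDR with the SRC2-3 coregulator peptide after a 2 h room-temperature incubation.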
# IDH1 R132H inh: inhibitors of human mutant IDH1 R132H; AID 602179; hit rate 0.093% among 390,000; Potency, µM (doses to about 76.6 µM), without a hit: at the highest dose activity change, negative = inhibition, most hits filed as inhibitors; IDH1-R132H enzyme, NADPH consumption, diaphorase/resazurin fluorescence; also: nearly all actives have a fitted effect of over 65% in size
#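 IDH1-R132H (0.5 ug/mL dispensed) in pH 7.5 Tris buffer was preincubated 30 min with compound, then given a substrate mix of 0.016 mM NADPH and 2 mM alpha-KG for 80 min at room temperature; remaining NADPH was read by diaphorase/resazurin fluorescence.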
# TrxR1 substrate: is turned over as a substrate by rat TrxR1; purified TrxR1 substrate turnover, NADPH consumption readout; Potency, µM (series often up to 114 µM), for the others: at the highest dose activity change, negative = substrate turnover; hit rate 0.01% among 390,000; also: nearly all actives have a fitted effect of over 50% in size
#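 Rat TrxR1, dispensed at 90 nM, was prereduced with 400 uM NADPH (final) for 5 min at ~22 deg C, then incubated with compound 15 min before 400 uM selenite. A first-read NADPH fluorescence drop versus no-compound background flagged substrates.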
# TrxR1 inh: inhibitors of rat thioredoxin reductase 1; O89049; recombinant rTrxR1, NADPH fluorescence consumption, selenite substrate; Potency, µM (titrated, usually from 114 µM), inactives show at the highest dose activity change, negative = inhibition, actives largely listed as inhibitors; hit rate 1% among 390,000; AID 588453; also: nearly all actives have a fitted effect of over 65% in size
#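 Rat TrxR1 (90 nM in the dispensed reagent) was pre-reduced with 400 uM NADPH for 5 min at room temperature, then incubated with compound for 15 min. After 400 uM selenite was added, NADPH fluorescence (Ex 340/Em 450 nm) was followed for 8 min.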
# Sfp inh: Sfp phosphopantetheinyl transferase inhibition. Q9F4F7. Biochemical Sfp PPTase activity, qHTS. Potency, µM, for inactives: largest response in the series, negative = inhibition, actives largely listed as inhibitors. hit rate 3.5% among 310,000. AID 1490;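 also: the enzyme is Sfp with the accession as filed and its product quenches rhodamine fluorescence; 0% = enzyme reaction without inhibitor and -100% = no enzyme wells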
#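 Fluorescence-quenching assay: 15 nM Sfp-PPTase preincubated 15 min at room temperature with compound, then 5 uM rhodamine-CoA and 12.5 uM BHQ-2-labelled YbbR peptide added. Fluorescence (ex 525/em 598 nm) read at start and after 30 min; difference gives rate.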
# * marks the source's active call; other numbers are inactive results; ? = inconclusive; nt = not tested or not shown; [ ] = dose if it differs, or a comment. An excerpt weighted towards active compounds, which were near 5.2% of everything screened. Calls follow the shape of the dose curve; as a rule, active = well fitted curve in the direction sought with a large enough effect; inconclusive = small, poorly fitted or top-dose-only effect, or another doubt; inactive = no such curve, though single readings can be large; an effect the other way counts as inactive or inconclusive. Unless noted, % is scaled to controls: 0 for no effect and ±100 for the full control effect; potency is read from the fitted curve at half-maximal effect.
SMILES,PLK1 PBD inh,VDR inhibitor,IDH1 R132H inh,TrxR1 substrate,TrxR1 inh,Sfp inh
CCc1cc2ccc(C)cc2nc1SCC(=O)N1CCN(C(=O)c2ccco2)CC1,24µM*,79µM*,-3%,4%,4µM*,?
O=C(NCCc1ccccc1)C1CCN(c2ncnc3c2nc2n3CCCCC2)CC1,nt,17%,1%,6%,13%,nt
Cc1ccccc1/C=N/N1C(=O)CSC1=S,?,-10%,-1%,-5%,35µM*,-16%
CCOc1ccc(-c2nn(-c3ccccc3)cc2/C=C2\SC(=S)N(Cc3ccco3)C2=O)cc1,-18%,-8%,1%,-14%,-18%,1%
C#CCOCCOCCOCCNc1nc(N2CCN(C(=O)[C@H](Cc3ccc(O)cc3)n3cc([C@@H](N)C(C)CC)nn3)CC2)nc(N2CCN(C(=O)[C@H](Cc3cc4ccccc4[nH]3)n3cc([C@@H](N)Cc4ccc(O)cc4)nn3)CC2)n1 (stereo partly drawn),nt,nt,nt,nt,nt,56µM*
COCCNS(=O)(=O)c1ccc2c(c1)Cc1cc(S(=O)(=O)NCCOC)ccc1-2,19µM*,?,5%,0%[57.1 µM],8%[57.1 µM],13%
Cc1ccc(NC(=O)Cn2c(O)c(N=NS(=O)(=O)c3ccc(C)cc3)c3ccccc32)cc1,27µM*,?,?,-9%,4%,-4%
COc1ccc(NC(=O)CCCn2c(=O)c3sccc3n(Cc3ccc(C)cc3C)c2=O)cc1,-2%,19%,4%,-3%,-3%,50µM*
N#CC1=C2SCC(O)(c3ccccc3)N2C(=O)CC1c1cccs1 (stereo not drawn),-10%,-7%,3%,-1%,9%,18µM*
O=c1cc(O)n(-c2ccccc2F)c(=S)[nH]1,2%,-25%,-9%,3%[57.1 µM],?,50µM*
O=C(Nc1ccccc1C(F)(F)F)C1CCN(C(=O)Cc2ccccc2)CC1,0%,-3%,7%,-5%,-15%,8%
O=C(CS(=O)c1ccc(C(F)(F)F)cc1[N+](=O)[O-])Oc1ccccc1 (stereo not drawn),27µM*,0%,8%,-2%,?,13%
CC(=O)N1CC(C)Sc2ccc(S(=O)(=O)NCCc3cccc(C)c3)cc21 (stereo not drawn),12µM*,?,12%,5%[57.1 µM],33%[57.1 µM],15%
Cc1ccc2c(=O)cc(C(=O)Nc3sc4c(c3C(=O)NCc3ccccc3)CCCC4)oc2c1C,nt,2%,-8%,-1%,15%,nt
Cc1ccc2[nH]c(=O)c(CN(Cc3ccco3)C(=O)c3cccs3)cc2c1,nt,nt,nt,nt,nt,7%
O=C(O)c1cccc(-n2cccc2/C=C2/NC(=O)N(Cc3ccccc3F)C2=O)c1,-23%,15%,-2%,-1%[57.1 µM],8%[57.1 µM],50µM*
CCc1sc(NC(C)=O)nc1-c1ccccc1,-12%,-2%,2%,1%,11%,0%
O=C(NNC(=O)c1ccc([N+](=O)[O-])cc1C(=O)O)c1ccncc1,0%,-5%,21%,11%[57.1 µM],5%[57.1 µM],-5%
O=C(Nc1nc2cc3c(cc2s1)OCCO3)c1cccs1,-18%,-5%,-6%,4%,11%,5%
O=C(C=NNc1ccccc1)c1ccccc1,0%,7%,-6%,-14%,-11%,nt
COC(=O)C1C(O)CC[C@@H]2CN3CCc4c([nH]c5ccccc45)C3C[C@@H]12 (stereo partly drawn),nt,17%,nt,nt,nt,7%
O=C(Nc1ccc(S(=O)(=O)Nc2ncccn2)cc1)c1ccc(F)c(S(=O)(=O)N2CCOCC2)c1,30µM*,-29%,-8%,-5%,10%,9%
COc1ccc(N=C2NC(=O)CS2)c([N+](=O)[O-])c1,27µM*,-2%,5%,-8%,-10%,9%
Brc1ccc2c(c1)OCCOCCOc1cc(Br)ccc1OCCOCCOCCO2,0%,-19%,1%,-3%,-4%,8%
CNC(=O)/C=C1\NC(C)(C)Cc2c1ccc1ccccc21,-13%,79µM*,-1%,16%[57.1 µM],?,-3%
SMILES,PLK1 PBD inh,VDR inhibitor,IDH1 R132H inh,TrxR1 substrate,TrxR1 inh,Sfp inh
CC(C)c1ccc(N2C(=O)CC(Sc3ncn[nH]3)C2=O)cc1 (stereo not drawn),27µM*,19%,-1%,-20%[11.4 µM],?,56µM*
C/C(=C/c1ccccc1)C(=O)N1CCN(c2ccccc2F)CC1,3%,-3%,5%,-2%,9%,-1%
COc1ccc2cc(C3CC(c4ccco4)=NN3S(C)(=O)=O)c(Cl)nc2c1 (stereo not drawn),-18%,-17%,0%,1%,50µM*,50µM*
CCOc1cc(Br)c(/C=C2/C(=O)N(C)C(=S)N2CC(=O)OC)cc1OC,-15%,-9%,-12%,1%[57.1 µM],2%[57.1 µM],22%
CC1=C(C)CC(C(=O)Nc2ccc(C(=O)N3CCOCC3)cc2)C(C(=O)O)C1 (stereo not drawn),21µM*,-22%,11%,4%[57.1 µM],10%[57.1 µM],14%
CC(=O)C12OC(C)(C)OC1CC1C3CCC4=CC(=O)C=CC4(C)C3(F)C(O)CC12C (stereo not drawn),-20%,2%,-1%,4%,30%,nt
CNC(=O)/C(C#N)=C\c1ccc(CNS(=O)(=O)c2ccc(Cl)cc2)o1,17µM*,?,-1%,-7%,20%[57.1 µM],0%
CC1CCN(C(=O)/C(=C/c2ccccc2Cl)c2ccccc2)CC1,-25%,-1%,8%,2%[57.1 µM],7%,79µM*
O=C(O)c1cc([N+](=O)[O-])ccc1NCc1ccccn1,-3%,-22%,-14%,-9%,-3%,nt
O=C(CSc1ccccn1)N1CCN(C(=O)CSc2ccccn2)CC1,-5%,3%,-1%,0%,1%,16%
O=C(CSc1nccc(=O)[nH]1)c1c[nH]c2ccccc12,0%,7%,-10%,-3%,-5%,9%
CCSc1ccccc1C(=O)Nc1cc(OC)c(OC)c(OC)c1,-15%,-12%,12%,-3%[57.1 µM],21%[57.1 µM],16µM*
COc1ccc(NS(=O)(=O)c2ccc(O)c(NC(=O)c3cc4c(C)nn(-c5ccc(F)cc5)c4s3)c2)cc1,75µM*,-11%,-15%,39%,-17%,5%
CC1=CCC2CC1C2(C)C (stereo not drawn),nt,10%,nt,nt,nt,20%
CC(NC(=O)C1CCN(S(=O)(=O)c2ccccc2)CC1)c1ccccc1 (stereo not drawn),-2%,136%,0%,7%,15%,6%
Cc1cc(O)c(C(C)C)cc1N=Cc1cc([N+](=O)[O-])ccc1O,-17%,?,14%,-16%,-27%,14µM*
NC(=O)c1ccc(-n2nnnc2SCC(=O)Nc2ccc(N3CCOCC3)c(Cl)c2)cc1,24µM*,5%,0%,-9%[57.1 µM],9%[57.1 µM],10%
Cc1cc(=O)n2[nH]c(=O)c(N=Nc3ccccc3)c2[nH]1,-5%,7%,16%,?,?,-2%
O=C(COc1ccccc1)Nc1nc(-c2ccncc2)cs1,27µM*,-9%,5%,-1%,13%,50µM*

# Source: PubChem BioAssay
